Measurements: PubChem BioAssay
Activity calls are given as the source filed them. Unless noted, how the calls were made is not given here.

Assays:
[1] = compounds binding Alexa647 anti-His antibody – biochemical, small-molecule microarray, 635 nm fluorescence, artefact control for SMM control protein annotation, primary screen (AID 1128); details: higher = more signal;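 further: score merges feature fluorescence with signal-to-noise for each printed compound spot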
[2] = test system: Human papillomavirus type 1a E7 protein (residues 1-88); test: HPV1a E7 small-molecule binders, primary screen, biochemical, small-molecule microarray, residues 1-88, 635 nm (AID 1129); details: small-molecule microarray binding, fluorescence 635 nm; higher = more signal
[3] = target: Focal adhesion kinase 1 (Homo sapiens) (UniProt Q05397); test: PTK2 protein binding on printed compound slides – biochemical, small-molecule microarray, 635/667 nm fluorescence, BSA, DTT, primary screen (AID 1130); details: 635 nm fluorescence, higher = more signal;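 further: composite of spot emission at 667 nm and signal to noise over triplicate slides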
Sequence of Focal adhesion kinase 1 (Homo sapiens) (Q05397 whole entry, looked up): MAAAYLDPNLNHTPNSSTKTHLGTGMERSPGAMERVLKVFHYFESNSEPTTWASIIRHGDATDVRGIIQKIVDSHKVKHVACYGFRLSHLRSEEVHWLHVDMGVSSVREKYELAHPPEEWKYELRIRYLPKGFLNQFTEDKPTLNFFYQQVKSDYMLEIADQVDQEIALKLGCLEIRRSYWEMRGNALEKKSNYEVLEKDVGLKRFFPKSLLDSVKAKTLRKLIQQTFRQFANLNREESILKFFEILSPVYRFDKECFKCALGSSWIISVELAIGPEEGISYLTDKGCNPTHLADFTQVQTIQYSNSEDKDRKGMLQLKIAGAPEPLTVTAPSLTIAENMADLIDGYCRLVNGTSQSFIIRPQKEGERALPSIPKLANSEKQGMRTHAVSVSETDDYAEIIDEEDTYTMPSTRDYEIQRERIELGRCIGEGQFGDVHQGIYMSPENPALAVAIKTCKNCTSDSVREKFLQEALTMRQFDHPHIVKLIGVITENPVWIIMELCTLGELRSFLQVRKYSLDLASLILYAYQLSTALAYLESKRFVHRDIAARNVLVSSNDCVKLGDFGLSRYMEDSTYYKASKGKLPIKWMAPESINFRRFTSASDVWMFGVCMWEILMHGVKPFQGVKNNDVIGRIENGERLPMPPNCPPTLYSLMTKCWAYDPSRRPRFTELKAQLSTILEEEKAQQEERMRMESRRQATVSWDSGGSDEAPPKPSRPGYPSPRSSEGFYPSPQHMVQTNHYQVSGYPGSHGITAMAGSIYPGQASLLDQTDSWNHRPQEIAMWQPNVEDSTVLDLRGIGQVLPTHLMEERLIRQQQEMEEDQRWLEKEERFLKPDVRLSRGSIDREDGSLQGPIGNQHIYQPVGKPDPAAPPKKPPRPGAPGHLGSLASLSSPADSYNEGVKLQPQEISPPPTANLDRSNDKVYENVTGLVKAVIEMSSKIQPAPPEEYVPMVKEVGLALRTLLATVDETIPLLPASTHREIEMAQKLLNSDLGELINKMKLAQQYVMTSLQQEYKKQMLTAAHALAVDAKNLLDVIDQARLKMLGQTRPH

[4] = test system: Fibrinogen (Alexa647-labelled); test: Alexa647-fibrinogen binding to printed small molecules – biochemical, small-molecule microarray, 635/667 nm fluorescence, artefact control for SMM control-protein annotation, profiling panel (AID 1131); details: fibrinogen-A647 binding fluorescence, higher = more signal;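 further: z-score merges 667 nm fluorescence with per-spot signal-to-noise over triplicate slides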
[5] = target: Follistatin (Homo sapiens) (UniProt P19883); test: FST protein binding to printed compounds – biochemical, small-molecule microarray, 635/667 nm fluorescence, primary screen (AID 1132); details: 635 nm fluorescence, higher = more signal
Sequence of Follistatin (Homo sapiens) (P19883 whole entry, looked up): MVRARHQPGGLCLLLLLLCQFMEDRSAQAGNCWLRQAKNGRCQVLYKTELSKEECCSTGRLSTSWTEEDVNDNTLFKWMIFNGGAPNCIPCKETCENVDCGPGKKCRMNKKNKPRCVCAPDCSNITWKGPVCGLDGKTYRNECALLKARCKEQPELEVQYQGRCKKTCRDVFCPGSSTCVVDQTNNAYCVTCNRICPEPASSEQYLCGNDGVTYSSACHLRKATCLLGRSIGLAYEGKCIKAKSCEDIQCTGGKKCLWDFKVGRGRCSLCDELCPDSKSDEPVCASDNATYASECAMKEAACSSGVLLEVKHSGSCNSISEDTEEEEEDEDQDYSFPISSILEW

[6] = target: Fibroblast growth factor 2 (Homo sapiens) (UniProt P09038); test: basic fibroblast growth factor binding to printed compounds – biochemical, small-molecule microarray, 635/667 nm fluorescence, primary screen (AID 1133); details: FGF2, fluorescence 635/667, higher = more signal
Sequence of Fibroblast growth factor 2 (Homo sapiens) (P09038 whole entry, looked up): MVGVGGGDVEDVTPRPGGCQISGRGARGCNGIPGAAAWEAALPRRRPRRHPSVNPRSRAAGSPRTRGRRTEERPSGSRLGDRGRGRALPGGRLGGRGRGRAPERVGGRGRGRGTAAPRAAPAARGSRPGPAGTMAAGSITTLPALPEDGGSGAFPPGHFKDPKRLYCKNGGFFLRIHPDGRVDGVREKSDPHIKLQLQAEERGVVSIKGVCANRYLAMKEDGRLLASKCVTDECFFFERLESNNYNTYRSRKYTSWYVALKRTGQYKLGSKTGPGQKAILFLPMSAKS

[7] = JC-1 mitochondrial potential readout, lung cancer cells – cell-based, A549, JC-1 fluorescence, basal, 24 h, 100 nL, profiling panel (AID 1138); details: higher = more signal;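 further: A549 lung adenocarcinoma cells under basal conditions with no added stimulus; test concentration not given here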
Lefty1 = Lefty1 protein binding to printed compounds – biochemical, small-molecule microarray, 635/667 nm fluorescence, primary screen (AID 1139); details: fluorescence 635/667, higher = more signal
[8] = test system: wheat germ agglutinin (Triticum aestivum), Alexa647-labelled; test: Alexa647-WGA lectin binding to printed small molecules – biochemical, small-molecule microarray, 635/667 nm fluorescence, artefact control for SMM control-protein annotation, profiling panel (AID 1140); details: WGA-A647 binding, 635 nm fluorescence, higher = more signal;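 further: score merges 667 nm feature emission with signal to noise over triplicate slides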
[9] = target: Luciferin 4-monooxygenase (Photinus pyralis) (UniProt P08659); test: inhibition of purified Photinus pyralis luciferase – biochemical, luminescence, purified enzyme, 2006 set, primary screen (AID 1141); details: purified firefly luciferase, SteadyGlo luminescence, 30 min; higher = more signal, called active from +8 up or from −8 down;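 further: cell-free assay with purified firefly luciferase at 100 ng per well in PBS; test concentration not given here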
Sequence of Luciferin 4-monooxygenase (Photinus pyralis) (P08659 whole entry, looked up): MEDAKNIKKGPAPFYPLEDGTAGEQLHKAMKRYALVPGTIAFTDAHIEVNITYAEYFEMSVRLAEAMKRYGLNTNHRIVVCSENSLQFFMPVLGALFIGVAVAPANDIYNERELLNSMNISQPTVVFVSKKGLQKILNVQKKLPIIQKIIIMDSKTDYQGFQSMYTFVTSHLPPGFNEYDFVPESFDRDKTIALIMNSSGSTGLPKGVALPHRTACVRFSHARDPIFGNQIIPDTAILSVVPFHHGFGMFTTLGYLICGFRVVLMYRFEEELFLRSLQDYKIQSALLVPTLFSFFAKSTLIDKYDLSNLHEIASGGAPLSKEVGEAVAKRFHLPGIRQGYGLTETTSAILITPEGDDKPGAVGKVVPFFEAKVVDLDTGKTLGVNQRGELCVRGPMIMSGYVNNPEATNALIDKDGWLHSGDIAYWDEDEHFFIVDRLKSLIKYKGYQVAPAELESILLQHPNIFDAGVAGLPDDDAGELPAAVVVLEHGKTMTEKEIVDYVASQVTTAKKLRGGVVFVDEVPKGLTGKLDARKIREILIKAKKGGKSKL

[10] = test system: Wnt5a (protein binding on small-molecule microarray); test: small molecules binding Wnt5a protein – biophysical, small-molecule microarray, 635/667 nm fluorescence, primary screen (AID 1142); details: 635 nm fluorescence, higher = more signal;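 further: fluorescence read at 667 nm with signal to noise per printed feature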
[11] = ATP-based viability of Huh7 replicon cells – cell-based, CellTiter-Glo luminescence, basal, 48 h, cytotoxicity control for HCV replication inhibitor project, primary screen (AID 1143); details: higher = more signal, called active from +8 up or from −8 down;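 further: Huh7 hepatoma cells carrying a hepatitis C replication reporter with no stimulus; test concentration not given here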
[12] = Pseudomonas biofilm growth suppression – PAO1 strain, BacTiter-Glo luminescence, LB-PBS, primary screen (AID 1144); details: P. aeruginosa PAO1 biofilm, 12 h, higher = more signal
[13] = basal CRE-LacZ reporter activity in PC12 – cell-based, unstimulated, primary screen (AID 1145); details: no forskolin, luminescence, 4.5 h, higher = more signal, called active from +8 up or from −8 down
[14] = forskolin-driven CRE-LacZ activity in PC12 – cell-based, CRE-LacZ reporter, forskolin-stimulated, primary screen (AID 1146); details: luminescence, 4.5 h, higher = more signal, called active from +8 up or from −8 down;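 further: PC12 cells with 6xCRE LacZ reporter stimulated by forskolin 10 µM; beta-galactosidase reporter signal reflecting CREB driven transcription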
[15] = target: Streptavidin (Streptomyces avidinii) (UniProt P22629); test: compounds binding control protein streptavidin – biophysical, small-molecule microarray, 635/667 nm fluorescence, artefact control for SMM compound annotation, primary screen (AID 1147); details: higher = more signal;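 further: signal reflects streptavidin binding to arrayed compounds as a control protein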
Sequence of Streptavidin (Streptomyces avidinii) (P22629 whole entry, looked up): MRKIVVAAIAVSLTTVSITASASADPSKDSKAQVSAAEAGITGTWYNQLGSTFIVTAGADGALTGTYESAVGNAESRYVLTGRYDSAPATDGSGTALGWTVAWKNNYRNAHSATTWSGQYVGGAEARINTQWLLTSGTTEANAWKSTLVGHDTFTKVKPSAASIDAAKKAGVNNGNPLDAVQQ

[16] = probe aInhba binding on compound microarray – biochemical, small-molecule microarray, 635/667 nm fluorescence, primary screen (AID 1148); details: higher = more signal;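 further: score merges 667nm spot fluorescence with signal-to-noise for antibody binding to printed compounds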
Torsin-1A (Homo sapiens) [17] = target: Torsin-1A (Homo sapiens) (UniProt O14656); test: TOR1A wild-type binding on microarray – cell lysate, small-molecule microarray, lysate, 635/667 nm, primary screen (AID 1149); details: COS7 hTOR1A-WT lysate, 635 nm fluorescence, higher = more signal
Sequence of Torsin-1A (Homo sapiens) (O14656 whole entry, looked up): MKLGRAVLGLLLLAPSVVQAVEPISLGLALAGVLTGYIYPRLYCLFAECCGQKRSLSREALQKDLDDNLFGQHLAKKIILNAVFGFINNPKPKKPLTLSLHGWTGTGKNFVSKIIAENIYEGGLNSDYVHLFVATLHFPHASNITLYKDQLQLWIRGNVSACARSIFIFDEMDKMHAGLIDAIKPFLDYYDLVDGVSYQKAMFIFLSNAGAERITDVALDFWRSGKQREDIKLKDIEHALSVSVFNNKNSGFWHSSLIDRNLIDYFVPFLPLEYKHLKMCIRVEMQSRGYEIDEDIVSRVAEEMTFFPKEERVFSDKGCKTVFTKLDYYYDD

Torsin-1A (Homo sapiens) [18] = target: Torsin-1A (Homo sapiens) (UniProt O14656); test: torsin A mutant lysate binding on microarrays – cell lysate, small-molecule microarray, COS7 lysate, 635/667 nm fluorescence, primary screen (AID 1150); details: COS7 hTOR1A mutant lysate, 635 nm fluorescence, higher = more signal;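 further: score pools 667 nm emission and signal to noise measuring lysate protein binding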
[19] = test system: Sonic hedgehog protein (Shh); test: Sonic hedgehog microarray binding compounds – biochemical, small-molecule microarray, 635/667 nm fluorescence, primary screen (AID 1151); details: 635 nm fluorescence, higher = more signal;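 further: Shh protein binding to compounds spotted on small-molecule microarray slides; score combines spot fluorescence intensity with signal-to-noise across triplicate slides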

| SMILES | composite z-score [1] | composite z-score [2] | composite z-score [3] | composite z-score [4] | composite z-score [5] | composite z-score [6] | z-score [7] | composite z-score (Lefty1) | composite z-score [8] | z-score [9] | composite z-score [10] | z-score [11] | z-score [12] | z-score [13] | z-score [14] | composite z-score [15] | composite z-score [16] | composite z-score (Torsin-1A (Homo sapiens) [17]) | composite z-score (Torsin-1A (Homo sapiens) [18]) | composite z-score [19] |
| --- | --- | --- | --- | --- | --- | --- | --- | --- | --- | --- | --- | --- | --- | --- | --- | --- | --- | --- | --- | --- |
| Cc1ccccc1C(O)C1C=CC2C(=O)N(c3ccccc3)C(=O)C2N1Nc1ccc([N+](=O)[O-])cc1 (stereo not given) | 1.48 | 1.21 | 0.533 | 1.01 | 1.23 | 1.06 | -0.752 | 0.0122 | 0.515 | 1.18 (inactive) | -0.0078 | -0.52 (inactive) | -0.35 (inactive) | 0.78 (inactive) | 0.598 (inactive) | 1.77 | 0.3 | 0.992 | 0.593 | 0.176 |
| CC(=O)N1CC(C(O)C2C=CC3C(=O)NC(=O)C3N2Nc2ccc(Cl)cc2Cl)c2ccccc21 (stereo not given) | 0.285 | 1.15 | -0.416 | 0.439 | 0.772 | -0.0113 | 0.125 | -0.216 | 1.14 | -1.4 (inactive) | -0.0061 | -0.0847 (inactive) | -0.651 (inactive) | 1.21 (inactive) | -0.584 (inactive) | 0.543 | 0.16 | -0.291 | 0.545 | -0.123 |
| CC(C)(C)OC(=O)CC[C@]1(C(=O)N2CCCCC2)COC(c2ccc(OCCCO)cc2)=N1 | 2.11 | 1.23 | 0.857 | 1 | 0.778 | -0.0857 | -0.29 | 0.197 | 1.12 | -0.3 (inactive) | 0.784 | -2.07 (inactive) | -0.984 (inactive) | -0.837 (inactive) | 0.238 (inactive) | 1.36 | 0.127 | 0.655 | 0.967 | -0.65 |
| CCCC=C(CCC)[C@@H](NC(=O)CCc1ccccc1)c1ccc(C(F)(F)F)cc1 | 0.608 | 1.16 | 0.398 | 0.973 | 0.809 | 0.94 | 3.02 | 0.17 | 0.71 | 1.31 (inactive) | -0.0114 | -2.08 (inactive) | 0.715 (inactive) | -0.568 (inactive) | 0.318 (inactive) | 1.07 | 0.0374 | 0.983 | 0.801 | -0.37 |
| C=CC[C@H](OC(=O)Nc1ccc(SC)cc1)c1ccc(OCCO)cc1 | 0.299 | -0.444 | -0.452 | -1.96 | 0.734 | 0.144 | 0.08 | 0.34 | 0.61 | -1.93 (inactive) | -0.348 | -2.69 (inactive) | -0.982 (inactive) | 8.61 (active) | 0.938 (inactive) | -0.707 | -0.112 | 0.25 | 0.154 | 1.68 |
| NC(=O)NCC#Cc1ccc2c(c1)[C@]1(C(=O)N2)[C@H](C(=O)N2CCN(c3ncccn3)CC2)[C@H]2C(=O)O[C@H](c3ccccc3)[C@H](c3ccccc3)N2[C@@H]1c1ccc(OCCO)cc1 | 0.0543 | 0.805 | 0.0827 | 0.717 | 1.33 | 0.517 | -1.18 | 0.406 | 0.276 | -0.437 (inactive) | 0.388 | 0.0749 (inactive) | -0.534 (inactive) | -0.231 (inactive) | 0.156 (inactive) | 0.644 | 0.0391 | 0.237 | 0.875 | 0.963 |
| C[C@]1(C(=O)NCC(F)(F)F)c2ccccc2C(=O)N(Cc2ccccc2)[C@H]1c1ccc(CO)cc1 | 1.09 | -0.634 | -0.712 | -1.32 | -0.684 | -1.02 | -0.0626 | -1.25 | -0.68 | 0.857 (inactive) | -0.398 | -1.48 (inactive) | -0.0817 (inactive) | -0.179 (inactive) | 0.112 (inactive) | -0.726 | -0.0719 | -0.938 | 0.808 | -1.32 |
| CO[C@H]1O[C@H](CO)[C@@H](OC(=O)c2ccc(Br)cc2)[C@@H]2OC(=O)[C@H](Cc3ccccc3)C/C=C/C[C@@H](Cc3ccccc3)C(=O)O[C@@H]12 | 0.478 | 0.817 | 0.703 | 0.135 | 0.84 | 1.37 | 0.0305 | 0.416 | -0.0716 | 0.659 (inactive) | 0.293 | -3.95 (inactive) | -1.16 (inactive) | -0.0017 (inactive) | -0.175 (inactive) | 0.088 | -0.263 | -0.295 | -0.0307 | 0.984 |
| C=C(CCCC)C(=O)CC[C@@H](OC(=O)c1cccnc1)c1ccc(OCCO)cc1 | 0.0583 | 0.581 | -0.471 | -0.0496 | 1.47 | 1.56 | 0.335 | 1.57 | 0.363 | -3.15 (inactive) | 1.08 | -2.32 (inactive) | 0.383 (inactive) | 11.5 (active) | 1.62 (inactive) | -0.444 | 0.0857 | 1.12 | 0.507 | 2.35 |
| COC(=O)[C@@]1(Cc2ccc(F)cc2)[C@H]2c3cc(C(=O)N(C)C)n(Cc4c(CO)[nH]cc(C)c4=O)c3C[C@H]2CN1C(=O)c1ccccc1 | 0.394 | 0.453 | 0.0551 | -0.466 | -0.198 | -0.197 | 0.932 | -0.0191 | 0.406 | 0.593 (inactive) | 0.39 | -0.401 (inactive) | -0.00694 (inactive) | 0.39 (inactive) | 1.15 (inactive) | -0.0278 | 0.0212 | 0.475 | -0.134 | -0.462 |
| [N-]=[N+]=Nc1ccccc1C[C@@]1(C(=O)O)N=C(c2ccc(OCCCO)cc2)O[C@@H]1c1ccccc1N=[N+]=[N-] | 2.68 | 1.25 | 0.968 | 0.963 | 0.46 | -0.606 | 0.125 | -0.817 | 1.44 | -5.43 (inactive) | -0.166 | -1.92 (inactive) | 0.0288 (inactive) | 2.09 (inactive) | -0.333 (inactive) | 1.96 | 0.151 | 0.0274 | 0.286 | -0.744 |
| C[C@@H]1ON(c2ccc(I)cc2)[C@H](c2ccc(OC(=O)OC(C)(C)C)cc2)[C@H]1C(=O)N1C(=O)OC[C@H]1Cc1ccccc1 | 0.955 | 1.13 | -0.0457 | 0.966 | 0.61 | 0.255 | 0.386 | 0.445 | 0.348 | -0.695 (inactive) | 0.0472 | -1.32 (inactive) | -0.829 (inactive) | -0.415 (inactive) | -0.642 (inactive) | 0.573 | -0.0468 | 0.0475 | 0.624 | 0.639 |
| Cc1nc2cc(Br)ccc2c(=O)n1Cc1cccc(O)c1 | 0.391 | 0.941 | 0.872 | 0.539 | 1.38 | 1.81 | 0.287 | 1.22 | 0.334 | 6.4 (inactive) | 0.59 | 0.267 (inactive) | -0.0703 (inactive) | -1.11 (inactive) | -0.978 (inactive) | 0.57 | -0.0567 | 0.995 | 0.407 | 1.29 |
